# Results taken from the supplement of paper PMC10646978.
# ± gives the standard deviation.
# What was measured:
# Conditions in all cases: modulator concentration 10 µM
# [1] = tested on: RAW-Dual (murine macrophage reporter line); test: NF-kB reporter (SEAP) activity fold change vs agonist alone; higher = enhanced NF-kB activity
# Summary of the method: (§1)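 RAW-Dual murine macrophage reporter cells were seeded at 50 000 per well in 384-well plates and pre-incubated 1 hour at 37 °C with compound pin-transferred to 10 μM final. After 1 hour, a PRR agonist was added and cells incubated overnight. Supernatant NF-κB (SEAP, QUANTI-Blue, 620 nm absorbance) and IRF (Lucia luciferase, QUANTI-Luc, luminescence) signals were divided by the mean agonist-only control on the same plate to give fold change. Two replicate plates were averaged, with errors by propagation.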
# [2] = tested on: RAW-Dual (murine macrophage reporter line); test: IRF reporter (Lucia luciferase) activity fold change vs agonist alone; higher = enhanced IRF activity
# Summary of the method: as §1
# [3] = tested on: RAW-Dual (murine macrophage reporter line); test: viability score (confluency relative to resting cells, overnight) (fraction); higher = more viable, active = viable (0.7 or more)
# Summary of the method: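 Overnight exposure to 10 μM final compound was carried out on RAW-Dual macrophages in 384-well plates. IncuCyte software generated two confluency masks over all wells imaged with IncuCyte. The viability score gives confluency in relation to resting cells. A compound met the cutoff if each mask exceeded 70% of resting cells.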
# [4] = agonist: CpG ODN 1826 0.5 ug/mL
SMILES,"NF-kB reporter [1, 4]",NF-kB reporter ([1]; agonist: LPS 0.1 ug/mL),NF-kB reporter ([1]; agonist: MPLA […]),IRF reporter ([2]; agonist: 3'3'-cGAMP 10 ug/mL),IRF reporter ([2]; agonist: LPS 0.1 ug/mL),IRF reporter ([2]; agonist: MPLA […]),viability score [3]
CC(C)NNC(=O)c1ccncc1 [Prestw-176],1.04 ± 0.078,1.06 ± 0.088,1.02 ± 0.022,1.02 ± 0.068,0.958 ± 0.083,1.01 ± 0.093,0.997 (active)
COC(=O)CNC(c1ccccc1)c1cc(Br)ccc1NC(=O)c1ccccc1Cl (centres undefined),0.675 ± 0.059,1.08 ± 0.092,0.963 ± 0.091,1 ± 0.037,1.78 ± 0.17,1.59 ± 0.16,1.01 (active)
CCCCCCc1cc2cc(-c3nc(-c4ccc(Oc5ccccc5)cc4)cs3)c(=O)oc2cc1O,0.962 ± 0.096,1.04 ± 0.085,0.946 ± 0.068,0.873 ± 0.024,1.42 ± 0.22,1.12 ± 0.29,1.01 (active)
CCN(CC)c1ccc(C=C(C#N)c2n[nH]c(N)c2C#N)c(OC)c1,1.43 ± 0.16,0.885 ± 0.095,0.976 ± 0.092,0.577 ± 0.036,0.865 ± 0.12,1.18 ± 0.15,1.02 (active)
CN1C[C@@H]2c3ccccc3Oc3ccc(Cl)cc3[C@H]2C1.O=C(O)/C=C\C(=O)O,0.164 ± 0.03,0.821 ± 0.14,0.908 ± 0.14,0.475 ± 0.044,0.914 ± 0.088,1.07 ± 0.13,0.252 (inactive)
Cc1ccc(-c2ncnn2-c2ccc(Cl)cc2)cc1,0.922 ± 0.072,0.785 ± 0.051,1.02 ± 0.11,0.695 ± 0.036,1.26 ± 0.073,1.4 ± 0.15,1.01 (active)
Br.Cc1nc(C)c(-c2csc(Nc3cccc(C(=O)O)c3)n2)s1,0.754 ± 0.067,0.883 ± 0.082,1.08 ± 0.11,0.882 ± 0.048,1.36 ± 0.087,1.56 ± 0.13,1 (active)
N#C[C@@H]1C[C@@H]2C[C@@H]2N1C(=O)[C@@H](N)C12CC3CC(CC(O)(C3)C1)C2.O,1.06 ± 0.083,0.968 ± 0.15,0.955 ± 0.024,0.956 ± 0.066,0.921 ± 0.068,0.871 ± 0.074,0.999 (active)
O=C(O)CCCCC1CCSS1 (centres undefined),0.761 ± 0.034,0.968 ± 0.077,1.05 ± 0.056,1.03 ± 0.047,1.33 ± 0.33,1.51 ± 0.52,0.978 (active)
CCSC1=C(C#N)C2(CCCC2)C(C#N)C(=O)N1 (centres undefined),1.13 ± 0.18,0.964 ± 0.086,0.91 ± 0.081,0.789 ± 0.021,1.34 ± 0.2,1.42 ± 0.23,0.988 (active)
C1CCC(N2NC2C2NN2C2CCCCC2)CC1 (centres undefined),1.01 ± 0.22,1.03 ± 0.11,0.964 ± 0.091,0.938 ± 0.024,1.23 ± 0.19,1.05 ± 0.11,1.01 (active)
COc1ccc(C(=O)C=Cc2cc(OC)c(OC)cc2OC)c(OC)c1,0.958 ± 0.24,0.902 ± 0.13,0.839 ± 0.067,0.506 ± 0.013,1.15 ± 0.16,1.06 ± 0.17,1 (active)
O=C(Nc1cc(C(F)(F)F)cc(C(F)(F)F)c1)c1cccc(Br)c1,1 ± 0.09,1.02 ± 0.079,0.911 ± 0.074,0.935 ± 0.028,1.55 ± 0.27,1.19 ± 0.26,1.01 (active)
O=C(O)CCCNC(=O)c1ccccc1C(=O)O,0.896 ± 0.092,0.911 ± 0.067,0.952 ± 0.093,1.04 ± 0.043,1.3 ± 0.14,1.41 ± 0.21,1.03 (active)
CC(C)(C)C1(O)CC(C(F)(F)F)=NN1C(=O)c1cccc([N+](=O)[O-])c1 (centres undefined),0.62 ± 0.091,1.08 ± 0.062,0.873 ± 0.052,1.01 ± 0.025,1.48 ± 0.27,1.01 ± 0.22,0.974 (active)
CN1CCN(C(=O)C(C)(c2ccccc2)c2ccccc2)CC1,0.804 ± 0.063,1.1 ± 0.062,0.946 ± 0.056,0.981 ± 0.039,1.22 ± 0.13,1.08 ± 0.17,1 (active)
Cc1cc(C)nc(NC#N)n1,0.919 ± 0.072,0.966 ± 0.11,0.971 ± 0.061,0.776 ± 0.1,1.02 ± 0.13,1.18 ± 0.2,0.998 (active)
COc1cc(C=C2NC(=O)NC2=O)cc(I)c1OCc1ccccc1,0.986 ± 0.082,1.09 ± 0.066,0.93 ± 0.098,1.05 ± 0.025,1.37 ± 0.15,1.12 ± 0.23,1.01 (active)
COc1ccc(OC)c(-c2csc(NC(=O)C3CC3)n2)c1,1.11 ± 0.068,0.972 ± 0.08,1 ± 0.034,0.935 ± 0.043,1.01 ± 0.061,1.13 ± 0.12,0.994 (active)
Nc1ccn(C2OC(CO)C(O)C2O)c(=O)n1 (centres undefined),1 ± 0.082,0.875 ± 0.092,1.49 ± 0.44,0.96 ± 0.052,1.25 ± 0.2,1.26 ± 0.27,1.03 (active)
O=C(C=Cc1cccc([N+](=O)[O-])c1)NCCc1ccccc1,1.01 ± 0.17,1 ± 0.12,0.948 ± 0.12,0.963 ± 0.048,1.27 ± 0.24,1.32 ± 0.24,0.99 (active)
CNC1CCC(c2ccc(Cl)c(Cl)c2)c2ccccc21.Cl (centres undefined),0.571 ± 0.096,0.765 ± 0.097,1.11 ± 0.25,0.52 ± 0.016,1.94 ± 0.19,2.12 ± 0.33,0.661 (inactive)
O=C(Nc1cc(C(F)(F)F)cc(C(F)(F)F)c1)c1cc(Br)ccc1Cl,0.966 ± 0.11,1.02 ± 0.066,0.912 ± 0.059,0.693 ± 0.043,1.52 ± 0.2,1.05 ± 0.2,1.01 (active)
COc1ccc(CN(CCN(C)C)c2ccccn2)cc1.O=C(O)C=CC(=O)O,0.857 ± 0.065,0.954 ± 0.051,1.01 ± 0.021,0.982 ± 0.054,0.915 ± 0.097,0.897 ± 0.07,1 (active)
c1cncc(CSc2ccc(-c3ccncc3)nn2)c1,0.532 ± 0.17,0.711 ± 0.071,0.919 ± 0.062,0.53 ± 0.037,0.647 ± 0.079,0.58 ± 0.13,0.892 (active)
CCCN1CCC(NCCc2cccc(Cl)c2)CC1,0.11 ± 0.018,0.9 ± 0.14,1.18 ± 0.091,0.704 ± 0.045,1.13 ± 0.18,1.13 ± 0.17,1 (active)
COc1ccc(-c2coc3cc(O)ccc3c2=O)cc1,0.956 ± 0.29,1.1 ± 0.1,0.992 ± 0.13,0.904 ± 0.034,1.06 ± 0.1,1.05 ± 0.17,1.01 (active)
